Data taken from PubChem BioAssay (NCATS).
Records with an inconclusive call do not appear. Activity calls are given as the source filed them. Calls follow the shape of the dose curve; as a rule, active = well fitted inhibition curve with a large enough effect; inconclusive = small, poorly fitted or top-dose-only effect; inactive = flat fitted curve, though single readings scatter.

Molecular target: Calcium and integrin-binding protein 1 (Homo sapiens) (UniProt Q99828)
Assay: Primary qHTS for Identification of Calcium Integrin Binding Protein 1 (CIB1) Competitor (AID 1508620);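 also: GST tagged CIB1 binding a fluorescein labelled alphaIIb integrin peptide tracer; top concentration of the series differs between compounds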
Conditions: CIB1-GST / FITC-alphaIIb peptide fluorescence polarization; series mostly up to 57.7 µM; activity change, negative = inhibition: at the top concentration
Summary of the method: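 Fluorescence polarization competition: CIB1-GST (1 uM final) preincubated with compound 15 min at room temperature, then FITC-labeled alphaIIb peptide (100 nM final) added for another 15 min. Polarization read at Ex 480/Em 540.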
% is scaled to controls: 0 for no effect and ±100 for the full control effect.

Chain of Calcium and integrin-binding protein 1 (Homo sapiens) (Q99828 whole entry, looked up): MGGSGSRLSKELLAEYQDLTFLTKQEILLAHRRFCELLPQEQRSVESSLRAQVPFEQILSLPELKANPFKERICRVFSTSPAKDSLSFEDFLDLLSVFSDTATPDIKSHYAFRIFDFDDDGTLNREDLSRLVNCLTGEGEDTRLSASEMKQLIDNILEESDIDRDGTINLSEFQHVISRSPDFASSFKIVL

| Compound | activity change, negative = inhibition |
| --- | --- |
| CNC(=O)[C@H]1O[C@@H](n2cnc3c(NCc4ccc(N)c(I)c4)ncnc32)[C@H](O)[C@@H]1O | -2.33% [at 30.2 µM] (inactive) |
| CC[C@H]1OC(=O)[C@H](C)[C@@H](OC2C[C@@](C)(OC)[C@@H](O)[C@H](C)O2)[C@H](C)[C@@H](OC2O[C@H](C)C[C@H](NC)[C@H]2O)[C@](C)(O)C[C@@H](C)CN(C)[C@H](C)[C@@H](O)[C@]1(C)O (stereo partly specified) | 1.68% [at 114 µM] (inactive) |
| C=CC1(C)CC(OC(=O)C(=C)C(O)COC(C)=O)C(C(=C)C(=O)OC)C(O)C1C(=C)CO (stereo unspecified) | -3.86% (inactive) |
| OCC1OC(Oc2cc(O)c3c(c2)OC(c2ccc(O)cc2)C(O)C3)C(O)C1O (stereo unspecified) | 1.64% (inactive) |
| CC(=O)N[C@H]1[C@H](O[C@H]2CC[C@@]3(C)C(CC[C@]4(C)C3CC=C3C5CC(C)(C)CC[C@]5(C(=O)O)[C@H](O[C@@H]5O[C@H](CO)[C@@H](O)[C@H](O)[C@H]5O)C[C@]34C)C2(C)C)O[C@H](CO[C@@H]2OC[C@H](O)[C@H](O)[C@H]2O[C@@H]2OC[C@@H](O)[C@H](O)[C@H]2O)[C@@H](O)[C@@H]1O (stereo partly specified) | 3.59% [at 30.2 µM] (inactive) |
| CC(=O)OC1C=C(C(=O)O)C2(CO)CCC(C)C(C)(CCc3ccoc3)C2C1 (stereo unspecified) | 0.218% (inactive) |
| CC1=CC[C@]2(C(=O)O[C@@H]3O[C@H](CO[C@@H]4O[C@H](CO)[C@@H](O[C@@H]5O[C@@H](C)[C@H](O)[C@@H](O)[C@H]5O)[C@H](O)[C@H]4O)[C@@H](O)[C@H](O)[C@H]3O)CC[C@]3(C)C(CCC4[C@@]5(C)C[C@@H](O)[C@H](O)[C@@](C)(CO)C5CC[C@]43C)C2C1C (stereo partly specified) | -0.144% [at 30.2 µM] (inactive) |
| O=C(O)C[C@H]1CCC(=O)[C@@H]1C/C=C\CCOC1OC(CO)C(O)C(O)C1O (stereo partly specified) | -3.58% (inactive) |
| CC1=CC2(O)/C=C/C(C)(O)CC(O)/C=C/C(=O)OC23C(=O)NC(CC(C)C)C3C1C (stereo unspecified) | 1.02% (inactive) |
| C=C[C@@]1(C)CC(=O)C2[C@](C)(O1)[C@@H](OC(C)=O)[C@@H](O)[C@H]1C(C)(C)CCC[C@]21C (stereo partly specified) | 1.14% [at 30.2 µM] (inactive) |
| CC1(C)CCC(C)(C)c2cc3c(cc21)Sc1ccccc1N=C3c1ccc(C(=O)O)cc1 | -2.38% [at 114 µM] (inactive) |
| CC(=O)OC[C@@]12[C@H](O)C[C@]3(C)C(=CCC4[C@@]5(C)CC[C@H](O[C@@H]6O[C@H](C(=O)O)[C@@H](O[C@@H]7O[C@H](CO)[C@@H](O)[C@H](O)[C@H]7O)[C@H](O)[C@H]6O[C@@H]6O[C@H](CO)[C@@H](O)[C@H](O)[C@H]6O)[C@](C)(CO)C5CC[C@]43C)[C@@H]1CC(C)(C)[C@@H](OC(C)=O)[C@@H]2O (stereo partly specified) | 2.83% [at 30.2 µM] (inactive) |
| CC(=O)O[C@H]1CC[C@@]2(CI)C(=CC[C@@H]3[C@@H]2CC[C@]2(C)[C@@H]([C@H](C)CCCC(C)C)CC[C@@H]32)C1 | 2.02% [at 30.2 µM] (inactive) |
| CO[C@@]12CC3[C@@H]([C@@H](O)[C@@H](OC(C)=O)C4[C@](C)(COC(C)=O)CCC[C@]34C)[C@@H](C)C1=CC(=O)O2 (stereo partly specified) | 4.13% (inactive) |
| COc1cc(C[C@H]2COC(=O)[C@@H]2Cc2ccc(O)c(OC)c2)ccc1O | -6.25% (inactive) |
| C[C@@H]1CCN(C(=O)CC#N)C[C@@H]1N(C)c1ncnc2[nH]ccc12 | 1.78% [at 114 µM] (inactive) |
